# High-throughput results: PubChem, National Center for Advancing Translational Sciences (NCATS)
# HCMV inh = inhibitors of human cytomegalovirus | 4.5% of 410,000 active | HFF cells, HCMV-luciferase reporter, 72 h; stronger effect = lower value | AID 1259415 | activity change, negative = inhibition, % at 57.5 µM; in the data active means activity change below about -60%; inconclusive means no clear call, values can overlap the other calls; inactive means above about -39%
#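 Cell-based, HFFs, 1000 cells/well, 16 h 37C; cpds in DMSO + HCMV-luc, MOI 1 PFU/cell; 72 h 37C; OneGlo luminescence after 5 min RT; norm. to buffer vs Salinomycin 10uM.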
# VACV Venus inh = inhibitors of vaccinia virus (Venus reporter); Vaccinia virus Venus reporter expression, fluorescence; Potency, µM (top dose mostly 36.5 µM), for the others: at the top dose activity change, negative = inhibition, most hits filed as inhibitors; 0.46% of 330,000 active; AID 720580; calls by dose curve; tested in A549 cells; further: potency means the concentration at half of the fitted maximal effect; nearly all actives have a fitted effect of over 30% in size
# HCV inhibitor = HCV inhibition; Huh7.5.1 HCVcc-Cre infection, luciferase reporter, 44 h; Potency, µM (highest dose often 41.8 µM), for inactives: at the top dose activity change, negative = inhibition, usual class: inhibitors; 3.4% of 340,000 active; AID 651820; active means well fitted inhibition curve with a large enough effect; inconclusive means small, poorly fitted or top-dose-only effect, or another doubt; inactive means no such curve, though single readings can be large or run the other way; further: potency means the concentration at half of the fitted maximal effect
#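 Antiviral activity was scored by luciferase reporter output from cells infected with HCVcc-Cre (~0.5 moi) in presence of compound, 44 h infection period, cells seeded 1,000/well 4 h prior.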
# FMDV antiviral = blocks foot and mouth disease virus | FMDV antiviral cell-based qHTS | Potency, µM (doses to about 57.9 µM), for inactives: at the top dose activity change, negative = inhibition, most hits filed as inhibitors | 1.2% of 410,000 active; calls by dose curve; tested in HEK293T cells; further: read-out not given here; potency means the concentration at half of the fitted maximal effect; nearly all actives have a fitted effect of over 45% in size
# Vaccinia mCherry = vaccinia inhibition (mCherry reporter). Vaccinia virus mCherry reporter infection, fluorescence. Potency, µM (doses to about 36.5 µM), for the others: top-dose activity change, negative = inhibition, hits mostly inhibitors. 0.63% of 310,000 active. AID 720579; calls by dose curve; tested in A549 cells; further: potency means the concentration at half of the fitted maximal effect; nearly all actives have a fitted effect of over 35% in size
# * marks the source's active call; other numbers are inactive results; i = inactive; ? = inconclusive; · = no result shown; + = active, no number; ! = a repeat was not active; [ ] = dose if it differs, or a comment. Most compounds without a hit are left out; they make up all but 7.3% or so of the library. On the % scale 0 is the no-effect control and ±100 the full control effect.
SMILES,HCMV inh,VACV Venus inh,HCV inhibitor,FMDV antiviral,Vaccinia mCherry
Cc1ccc(S(=O)(=O)NC(CCC(N)=O)C(=O)NCc2ccc3c(c2)OCO3)c(C)c1 (stereo not drawn),-24,-9%,?,-20%,-9%
CCOC(=O)CSc1nc2ccccc2c(=O)n1CC,-10,-7%,-27%,-4%,-16%
COc1ccccc1CNc1nc(-c2cccc(NS(C)(=O)=O)c2)nc2ccccc12,·,·,·,-9%,·
COc1ccccc1N1CCN(C(=O)CSc2nnc3n2C(C)(C)Cc2ccccc2-3)CC1,-92*,?,6.3µM*,16µM*,-26%
COc1ccccc1Nc1c2c(nc3ccc(N)cc13)CCCC2,-31,·,?,-19%,·
CSCCC(NC(=O)c1ccc([N+](=O)[O-])cc1Cl)C(=O)OC1CCCCC1=O (stereo not drawn),49,-10%,20%,-1%,-26%
CCOc1ccccc1/C=C/c1onc(C)c1S(=O)(=O)N1CCC(C(=O)N(CC)CC)CC1,+!,-25%,?,-16%,-7%
Cc1cccc2c(=O)n(C(=O)c3ccccc3)c(N)nc12,11,-3%,·,-5%,15%
COc1ccc(/C=N/Nc2cc(C)nc3ccccc23)cc1,-104*,?,?,?,?
COc1ccc(C(=O)Nc2ncccc2C)cc1S(=O)(=O)N1CCCc2ccccc21,-8,-11%,1%,29%,-17%
Cc1cc(C(=O)CSc2n[nH]c(N)n2)c(C)n1-c1ccc(F)cc1,?,·,-28%,21%,·
Cc1cccc(OCC(=O)Nc2ccc3c(c2)OCO3)c1C,3,-1%,?,0%,-11%
CCCCc1cc(=O)oc2cc(C)c3c(C)coc3c12,-26,5%,·,-17%,-5%
COc1ccc(C(=O)N/N=C/c2cc(Br)ccc2O)cc1OC,-97*,-19%,11µM*,-13%,18µM*
COc1ccc(NC(=O)CSc2nc(C3CC3)nc3ccccc23)cc1,?,?,11µM*,1%,?
CCc1nnc(N/N=C/c2c(C)[nH]c3ccccc23)n1N,-90*,?,-9%,12%,?
Cc1cc(-c2ccc(C)c(S(=O)(=O)N3CCOc4ccc(Cl)cc43)c2)on1,-40,-20%,·,?,?
CCCCC(=O)NC(c1ccc(C(C)C)cc1)c1ccc2cccnc2c1O (stereo not drawn),-103*,·,2.8µM*,-8%,·
CC1(C)O[C@H]2CC(=O)OC[C@]23[C@H]2CC[C@@]4(C)[C@H](c5ccoc5)OC(=O)[C@H]5O[C@]54[C@]2(C)C(=O)C[C@@H]13,·,-4%,·,-9%,-3%
Cc1cccc(NC(=O)c2ccccc2O)c1C,-86*,-26%,-7%,·,-11%
CCC(C)NC(=O)c1ccc2nc(-c3cccs3)c(-c3cccs3)nc2c1 (stereo not drawn),·,-12%,·,·,-17%
FC(F)(F)c1cc(-c2cccs2)nc(-n2cc(Br)cn2)n1,2,·,11µM*,?,·
O=S(=O)(c1cccc(COc2c(Cl)cccc2Cl)c1)N1CCOCC1,-24,-17%,?,9%,-15%
COc1cc(NC(=O)Cn2c(=O)n(CC(=O)NCCc3ccc(OC)c(OC)c3)c(=O)c3sccc32)cc(OC)c1,?,-14%,·,-18%,-14%
Cc1cc(C(=O)COC(=O)c2ccc3c(c2)OCO3)c(C)n1Cc1cccs1,-19,·,-8%,-14%,·
SMILES,HCMV inh,VACV Venus inh,HCV inhibitor,FMDV antiviral,Vaccinia mCherry
O=C(Cn1nnc(-c2ccccc2)n1)N/N=C/c1ccco1,-16,-9%,13µM*,-3%,-10%
CCOC(=O)COc1ccc(Br)cc1/C=C\c1[nH]c(=O)[nH]c(=O)c1[N+](=O)[O-],40,-23%,-2%,35µM*,-5%
Cc1ccc(N(CC(O)Cn2c3ccccc3c3ccccc32)S(C)(=O)=O)c(C)c1 (stereo not drawn),-101*,·,-5%,?,·
COc1ccc(C(C#N)=Cc2ccccc2OC)cc1,-88*,-28%,·,-13%,-14%
O=C(Nc1cccc(S(=O)(=O)NC2=NCCC2)c1)c1ccc(C(F)(F)F)cc1,-60*,-18%,?,-24%,-9%
COc1ccc2c(c1)c1c(c(=O)n(-c3ccc(F)c(Cl)c3)c(=O)n1Cc1cccc(C)c1)n2C,12,-5%,·,-21%,-12%
CC(=O)c1ccc(N2CCN(C(=O)CCC(=O)c3cccs3)CC2)cc1,-82*,·,10%,-4%,·
c1ccc2oc(-c3csc(NCC4CCCO4)n3)cc2c1 (stereo not drawn),7,-15%,25µM*,-23%,i
Cc1ccc(CNc2nc(C)nc3sc4c(c23)CCC4)cc1,?,-27%,·,?,?
Cc1cc(C(=O)CCl)c(C)n1Cc1ccco1,-97*,1%,?,28µM*,-10%
Cc1ccc(CS(=O)(=O)c2ncc(Cl)c(C(=O)Nc3nnc(C(C)C)s3)n2)cc1,-98*,-9%,?,11µM*,10%[7.34 µM]
CCCCC/C=C\C\C=C/C=C/C=C/[C@@H](SC[C@H](N)C(=O)O)[C@@H](O)CCCC(=O)O,·,-9%[0.293 µM],·,-2%[0.463 µM],-15%[0.293 µM]
CCOC(=O)Nc1ccc2c3c(cccc13)-c1ccccc1-2,-8,-18%,10µM*,50%,-29%
O=c1[nH]c2ccccc2nc1-c1nnnn1Cc1ccccc1,0,5%,·,-23%,28%
N[C@@H](CSS(=O)(=O)O)C(=O)O,·,-20%,·,-7%,-22%
O=C(CSc1nc2ccccc2c(=O)[nH]1)Nc1ccc(C(=O)O)cc1,-9,-8%,11%,1%,-4%
CN1CCN(c2ncc3nc(CCc4ccccc4)c(=O)n(C)c3n2)CC1,·,·,·,29%,·
Nc1ccc(N2CCN(c3ncc(C(F)(F)F)cc3Cl)CC2)c(C(F)(F)F)c1,-104*,-5%,·,?,-12%
CC1CCCC(NC(=S)NC(=O)c2ccco2)C1C (stereo not drawn),?,-9%,-2%,0%,-20%
OCCN1CCN(CC(O)COc2ccc(Cl)cc2)CC1 (stereo not drawn),12,-13%,-28%,-4%,·
CN(c1ccccc1)S(=O)(=O)c1ccc(C(=O)NCc2ccccc2CN2CCCC2)cc1,?,-10%,10µM*,?,-16%
COc1ccccc1CCNC(=O)C(=O)NCC1OCCN1S(=O)(=O)c1ccc(C)cc1 (stereo not drawn),-27,-30%,-18%,?,-27%
COc1ccc(-c2nc3scc(CCNC(=O)c4cc(OC)cc(OC)c4)n3n2)cc1,-22,-18%,·,?,-20%
CC(=O)N1c2ccc(S(=O)(=O)NCCC(=O)NCCc3ccc(Cl)cc3)cc2CC1C (stereo not drawn),-61*,15%[7.34 µM],?,-26%,11%[7.34 µM]
O=C(Nc1ccc(S(=O)(=O)N2CCCC2)cc1)c1cccs1,?,?,-23%,19%,-4%
CC(C)Cn1[nH]c2c3c(ccc2c1=O)C(=O)c1ccccc1C3=O,·,-27%,11µM*,-2%,·
